CtBP-E1A blk = CtBP/E1A binding inhibition; 340,000 tested, 0.49% active; AID 651724; AlphaScreen GST-E1A/His-CtBP binding, 1536-well; stronger effect = lower value; activity change, % (concentration not given with the values); in the data active = activity change below about -65%; inconclusive = mostly about -30% to -63%; note: % is set by controls: 0 for no effect and ±100 for the full control effect
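In 5 uL wells, 23 nL compound meets equimolar GST-E1A and His-CtBP (5X stock 125 nM each) for 2 h, 37 °C. Beads (5X, 50 ug/mL) then 1 h, 37 °C, dark.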
BAZ2B block = inhibitors of human BAZ2B bromodomain; AlphaScreen BAZ2B-H3K14Ac peptide displacement; Potency, µM (doses to about 114 µM), for inactives: top-dose activity change, negative = inhibition, usual class: inhibitors; Q9UIF8; 360,000 tested, 4.4% active; note: potency is the fitted concentration of half-maximal effect; % is set by controls: 0 for no effect and ±100 for the full control effect; nearly all actives have a fitted effect of over 60% in size
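Compounds, titrated to a top concentration of 110 uM, were incubated 30 min at room temperature with preformed BAZ2B/acetyl-K14 H3 peptide complex (50 nM each). Proximity signal was measured by AlphaScreen after 20 min with beads.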
Six1-Eya2 blk = Six1/Eya2 interaction inhibition; 360,000 tested, 0.56% active; Q15475+O00167; activity change, % (concentration not given with the values); AID 651725; AlphaScreen GST-Six1/His-Eya2 binding, biochemical; stronger effect = lower value; in the data active = activity change below about -65%; inconclusive = mostly about -30% to -63%; note: % is set by controls: 0 for no effect and ±100 for the full control effect
Target sequence (O00167 whole entry, looked up): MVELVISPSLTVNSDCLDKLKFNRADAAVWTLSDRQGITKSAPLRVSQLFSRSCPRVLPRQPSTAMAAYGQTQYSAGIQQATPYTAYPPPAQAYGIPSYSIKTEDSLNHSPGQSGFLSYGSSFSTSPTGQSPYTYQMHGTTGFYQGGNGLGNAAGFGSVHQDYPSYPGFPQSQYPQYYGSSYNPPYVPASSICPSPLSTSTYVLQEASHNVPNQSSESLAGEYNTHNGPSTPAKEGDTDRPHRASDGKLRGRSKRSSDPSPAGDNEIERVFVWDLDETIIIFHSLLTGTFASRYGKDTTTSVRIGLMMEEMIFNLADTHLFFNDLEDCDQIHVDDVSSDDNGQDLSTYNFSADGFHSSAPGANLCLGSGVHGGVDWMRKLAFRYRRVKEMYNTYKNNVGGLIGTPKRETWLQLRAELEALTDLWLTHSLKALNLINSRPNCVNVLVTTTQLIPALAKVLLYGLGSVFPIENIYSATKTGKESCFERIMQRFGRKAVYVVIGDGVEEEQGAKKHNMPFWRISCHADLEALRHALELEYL
Target sequence (Q15475 whole entry, looked up): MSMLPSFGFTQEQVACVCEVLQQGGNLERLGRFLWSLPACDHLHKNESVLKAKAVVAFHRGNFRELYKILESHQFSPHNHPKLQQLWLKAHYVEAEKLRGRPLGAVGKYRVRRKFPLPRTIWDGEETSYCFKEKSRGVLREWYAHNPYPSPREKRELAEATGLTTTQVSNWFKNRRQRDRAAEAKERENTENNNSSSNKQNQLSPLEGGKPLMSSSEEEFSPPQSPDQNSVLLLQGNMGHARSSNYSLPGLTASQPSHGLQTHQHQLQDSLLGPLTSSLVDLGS
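Six1/Eya2 binding was read as AlphaScreen signal after compounds were pinned into GST-Six1 plus His-tagged Eya2 (5X stock 250/500 nM) in pH 8.0 Tris/NaCl/TCEP buffer, beads added, then incubated 1 h, 37 C, dark.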
TDP1 inh = blocks human tyrosyl-DNA phosphodiesterase 1; recombinant TDP1, AlphaScreen DNA substrate cleavage; Potency, µM (top dose mostly 130 µM), for the others: top-dose activity change, negative = inhibition, usual class: inhibitors; 350,000 tested, 0.28% active; note: potency is the fitted concentration of half-maximal effect; % is set by controls: 0 for no effect and ±100 for the full control effect; nearly all actives have a fitted effect of over 40% in size
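Recombinant E. coli-expressed Tdp1 (1 nM) preincubated with compound 15 min at RT, then 5'-biotin/3'-phosphotyrosine-FITC DNA substrate (15 nM) added for 5 min. AlphaScreen beads (10 ug/ml) added, 10 min RT; tyrosine-FITC cleavage read as signal loss.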
JMJD2A Tudor inh = JMJD2A Tudor domain (human) inhibition | AlphaScreen JMJD2A-Tudor / H3K4me3 peptide binding | Potency, µM (titrated, usually from 114 µM), for the others: at the highest dose activity change, negative = inhibition, hits mostly inhibitors | 390,000 tested, 4.4% active | AID 504339; note: potency is the fitted concentration of half-maximal effect; % is set by controls: 0 for no effect and ±100 for the full control effect; nearly all actives have a fitted effect of over 50% in size
HP1b binding inh = HP1-beta chromodomain-methylated histone interaction inhibition. P83916. AlphaScreen HP1-beta / biotin-H3K9me3 peptide binding. Potency, µM (titrated, usually from 114 µM), for the others: at the highest dose activity change, negative = inhibition, most hits filed as inhibitors. 390,000 tested, 0.56% active. AID 540317; note: potency is the fitted concentration of half-maximal effect; nearly all actives have a fitted effect of over 70% in size
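AlphaScreen: HP1-beta (50 nM) preformed 30 min with biotin-H3(1-18)K9me3 peptide (50 nM) in PBS pH 7.4, 0.01% Tween-20. Compound added for 30 min at RT, then streptavidin donor/nickel chelate acceptor beads (10 ug/mL) for 30 min.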
Numbers without * were called inactive; ! = a repeat was not active; [ ] = remark or other dose. This is a sample that favours compounds with a hit; in the whole collection about 5.3% have one here. Unless noted, calls come from the whole dose curve; as a rule, active = well fitted inhibition curve with a large enough effect; inconclusive = small, poorly fitted or top-dose-only effect; inactive = no such curve, though single readings can be large or run the other way.

For CCOC(=O)c1ccc(N=Cc2c(O)n(-c3ccccc3F)c(=S)[nH]c2=O)cc1 the results were CtBP-E1A blk 5, BAZ2B block 2%, Six1-Eya2 blk -6, TDP1 inh 1%, JMJD2A Tudor inh -1% and HP1b binding inh 36%.
For CCCCC(=O)N/N=C/c1c(O)n(CCc2ccccc2)c(=O)[nH]c1=O the results were CtBP-E1A blk inconclusive, BAZ2B block inconclusive, Six1-Eya2 blk inconclusive, TDP1 inh 8%, JMJD2A Tudor inh 79µM* and HP1b binding inh 14%.
Screening Cc1cccc(CN2CCN(C(=O)Cc3ccccc3)CC2)c1 returned CtBP-E1A blk 3, BAZ2B block 79µM*, Six1-Eya2 blk 1, JMJD2A Tudor inh 6.3µM* and HP1b binding inh inconclusive.
Screening CCCCC1C(=O)NC(=S)N(C)C1=O (stereo unspecified) returned CtBP-E1A blk 13, Six1-Eya2 blk -2, JMJD2A Tudor inh 79µM* and HP1b binding inh -1%.
Cc1c(CCC(=O)N2CCCCC2)c(=O)oc2cc3occ(C(C)(C)C)c3cc12 was read as BAZ2B block -4%, TDP1 inh 5%, JMJD2A Tudor inh inconclusive and HP1b binding inh 17%.
For Cc1ccccc1-n1c(/C=C/c2ccc(N(C)C)cc2)nc2ccccc2c1=O the results were BAZ2B block 22µM*, TDP1 inh -5%[12.3 µM], JMJD2A Tudor inh 22µM* and HP1b binding inh 25%.
Screening CC(=O)Oc1c2c(c(CC=C(C)C)c3c1C(=O)C1=CC4CC5C(C)(C)OC(C/C=C(\C)C(=O)O)(C4=O)[C@]15O3)OC(C)(CCC=C(C)C)C=C2 (stereo partly specified) returned TDP1 inh 9%.
`COC(=O)NC/C=C\c1nc(CC/C=C\C(=O)O[C@H]2C[C@H]3CC(=O)O[C@@H](/C=C\CC(C)C)C[C@@H]4CC[C@H](C)[C@H](C[C@@H](OC)C[C@H](C2)O3)O4)co1` gave TDP1 inh 9%[21 µM].
COc1ccccc1CCNCc1ccc(OC)c(OC)c1OC was read as CtBP-E1A blk -5, BAZ2B block 40µM*, Six1-Eya2 blk 4, TDP1 inh 3%, JMJD2A Tudor inh 20µM* and HP1b binding inh -35%.
For CC(=O)c1cn(Cc2ccc(F)cc2)c2ccccc12 the results were CtBP-E1A blk 3, BAZ2B block -33%, Six1-Eya2 blk -7, JMJD2A Tudor inh -2% and HP1b binding inh 23%.
`CN(C)c1ccc(/C=C2\CCCN=C2c2cccnc2)cc1` gave TDP1 inh 12%.
Screening O=C(Cl)C(Cl)(Cl)Cl returned TDP1 inh 13%.
O=C(CN1CCOCC1)Nc1ccc(Br)cc1C(=O)c1ccccc1 was read as CtBP-E1A blk -20, BAZ2B block 1%, Six1-Eya2 blk -4, TDP1 inh -2%, JMJD2A Tudor inh -10% and HP1b binding inh 8%.
COc1cc2c(cc1OC)C1C(=O)c3c(cc4c(c3O)C=CC(C)(C)O4)OC1CO2 (stereo unspecified) was read as TDP1 inh 21%[56.1 µM].
Screening COc1ccccc1N1CCN(Cc2ccc3c(c2)OCO3)CC1 returned CtBP-E1A blk -1, Six1-Eya2 blk -23, JMJD2A Tudor inh 20µM* and HP1b binding inh inconclusive.
For Cc1cccc(-n2c(O)c(/C=N/NC(=O)c3ccncc3)c(=O)[nH]c2=O)c1 the results were CtBP-E1A blk -26, BAZ2B block inconclusive, Six1-Eya2 blk inconclusive, TDP1 inh 6%, JMJD2A Tudor inh 79µM* and HP1b binding inh 35%.
For CN(C)C1C(=O)C(C(N)=O)=C(O)C2(O)C(=O)C3=C(O)c4c(O)cccc4C(C)(O)C3C(O)C12 (stereo unspecified) the results were CtBP-E1A blk -68*, BAZ2B block 2µM*, Six1-Eya2 blk inconclusive, JMJD2A Tudor inh -12% and HP1b binding inh 17%.
Screening Cc1ccc(/C=C2/C(=O)NC(=O)N(CC3CCCO3)C2=O)s1 (stereo unspecified) returned CtBP-E1A blk 11, BAZ2B block -24%, Six1-Eya2 blk 2, TDP1 inh -12%, JMJD2A Tudor inh -9% and HP1b binding inh 38%.
`COC(=O)C1=C(C(=O)OC)SC2(S1)C(C(=O)OC)=C(C(=O)OC)Sc1c2ssc1=O` gave CtBP-E1A blk 6, Six1-Eya2 blk -91*, JMJD2A Tudor inh 40µM* and HP1b binding inh 16µM*.
`CN1/C(=C\C=C\C2=[N+](C)c3ccc4ccccc4c3C2(C)C)C(C)(C)c2ccccc21` gave BAZ2B block 4.5µM* and TDP1 inh 12%.
`O=C1Nc2ccccc2C1Cc1nc2ccccc2c(=O)n1-c1ccccc1` (stereo unspecified) gave CtBP-E1A blk -6, BAZ2B block 79µM*, Six1-Eya2 blk 1, JMJD2A Tudor inh -20%[11.4 µM] and HP1b binding inh 0%.
For O=C1NC(=O)C(=Cc2ccc(OCCOc3ccc([N+](=O)[O-])cc3)cc2)C(=O)N1 the results were CtBP-E1A blk 4, BAZ2B block 45µM*, Six1-Eya2 blk -15, TDP1 inh 1%, JMJD2A Tudor inh 50µM* and HP1b binding inh -4%.
OCCN(Cc1ccccc1)Cc1cccc(F)c1 was read as CtBP-E1A blk 0, BAZ2B block 45µM*, Six1-Eya2 blk 4, TDP1 inh -8%, JMJD2A Tudor inh 7.1µM* and HP1b binding inh inconclusive.
Screening BrCC(Br)C1CCC(Br)C(Br)C1 (stereo unspecified) returned CtBP-E1A blk 21, BAZ2B block 169%, Six1-Eya2 blk 5, TDP1 inh 32µM*!, JMJD2A Tudor inh 99% and HP1b binding inh 141%.
CC(=O)N1CCN(c2ccc(OC[C@H]3CO[C@](Cn4ccnc4)(c4ccc(Cl)cc4Cl)O3)cc2)CC1 was read as CtBP-E1A blk -27, BAZ2B block 35µM*, Six1-Eya2 blk 3, TDP1 inh 8%, JMJD2A Tudor inh 25µM* and HP1b binding inh inconclusive.
`COc1ccc(N2C(=O)/C(=C/c3cc(C)n(-c4ccc(C)cn4)c3C)C(=O)NC2=S)c(OC)c1` gave BAZ2B block inconclusive, Six1-Eya2 blk -6, TDP1 inh 3%, JMJD2A Tudor inh 40µM* and HP1b binding inh -12%.
For c1ccc(CN2CCN(Cc3ccc4ccccc4c3)CC2)cc1 the results were CtBP-E1A blk -9, BAZ2B block 28µM*, Six1-Eya2 blk inconclusive, JMJD2A Tudor inh 0.79µM* and HP1b binding inh inconclusive.
Cn1cnc(CCN)c1 was read as CtBP-E1A blk -21, Six1-Eya2 blk 3, JMJD2A Tudor inh 14µM* and HP1b binding inh 17%.

High-throughput results: PubChem BioAssay, National Center for Advancing Translational Sciences (NCATS)
